{"source": "PubChem BioAssay (Tox21)", "note": "Results filed as inconclusive are left out. A call without a number means that no potency is given here. Some structures have more than one record in an assay (separate samples or runs), and their calls can disagree. Activity calls are given as the source filed them. Calls come from the whole dose curve; as a rule, active = well fitted activation curve with a large enough effect in the repeat runs; inconclusive = weak or mixed curves; inactive = flat fitted curve, though single readings scatter. Potency is the fitted concentration of half-maximal effect.", "data": [{"assay": "A CellTox Green Cytotoxicity Assay to monitor cytotoxicity in HEK293 cells - 40 hour (AID 1224871); note: nearly all actives have a fitted effect of over 45% in size", "details": "CellTox Green fluorescence; series mostly up to 76.8 µM", "text": "National Center for Advancing Translational Sciences [NCATS]\nNIH Chemical Genomics Center [NCGC]\nU.S. Environmental Protection Agency [EPA]\nNational Institutes of Environmental Health Sciences [NIEHS]\nNational Toxicology Program [NTP]\nCell-based models are critical for drug discovery. Determining the natural cytotoxic effects resulting from test compounds is an essential research activity. A CellTox Green Cytotoxicity Assay to monitor cytotoxicity in real time of continues cell culture during 40 hours of the compound treatment was used to screen Tox21 10K library compounds in Hek293 cells. CellTox Green Cytotoxicity Assay is a nonlytic, homogeneous, biofluorescent method to measure cytotoxicity in cell culture after experimental manipulation. The assay system uses a proprietary asymmetric cyanine dye that is excluded from viable cells but preferentially stains the dead cell's DNA. […] Viable cells produce no appreciable increases in fluorescence. Therefore, the fluorescence signal produced by the binding interaction with dead cell DNA is proportional to cytotoxicity.\nThe mixture of Hek293 cell suspension and reagents were dispensed at 600cells/6 ul/well in 1536-well tissue culture treated black solid bottom plates using a Multidrop dispenser. After the assay plates were incubated at a 37 C/5% CO2 incubator for 5 hours, 23 nL of compounds dissolved in DMSO, positive and negative controls was transferred to the assay plate by a pintool work station. The plates were incubated at 37 C for 40 hours. The fluorescence intensity were measured at 0h, 8h, 16h, 24h, 32h and 40h time points using ViewLux plate reader during compound treatment.", "values": [{"smiles": "C[C@@H]1C[C@H]2[C@@H]3CCC4=CC(=O)C=C[C@]4(C)[C@@]3(Cl)[C@@H](O)C[C@]2(C)[C@@]1(OC(=O)c1ccco1)C(=O)CCl", "Potency": "inactive"}, {"smiles": "N=C1N=C(N)c2cc3ccccc3cc21", "Potency": "54.9 µM (active)"}, {"smiles": "C[C@H]1[C@H]2CC[C@H]3[C@@H]4CC=C5C[C@@H](N(C)C)CC[C@]5(C)[C@H]4CC[C@]23CN1C", "Potency": "inactive"}, {"smiles": "CCCCCCCCCCCCc1ccc(O)cc1", "Potency": "49 µM (active)"}, {"smiles": "CCCCCCCCCCCCCCCCCC[N+](C)(C)Cc1ccccc1", "Potency": "19.7 µM (active)"}, {"smiles": "Cc1ccc(O)c(C(C)(C)C)c1", "Potency": "43.6 µM (active)"}, {"smiles": "CC(=O)S[C@@H]1CC2=CC(=O)CC[C@]2(C)[C@H]2CC[C@@]3(C)[C@@H](CC[C@@]34CCC(=O)O4)[C@H]12", "Potency": "inactive"}, {"smiles": "Cc1oc(-c2ccccc2)nc1CCC(=O)c1ccc(CC2SC(=O)NC2=O)cc1", "note": "(stereo not given)", "Potency": "inactive"}, {"smiles": "C=C(C)C(=O)OCC[N+](C)(C)C", "Potency": "inactive"}, {"smiles": "CCCCCOC(=O)CCCC", "Potency": "inactive"}, {"smiles": "O=C(c1ccc(F)cc1)C1CCN(CCn2c(=O)[nH]c3ccccc3c2=O)CC1", "Potency": "inactive"}, {"smiles": "Clc1ccccc1C(c1ccccc1)(c1ccccc1)n1ccnc1", "Potency": "43.6 µM (active) and inactive"}, {"smiles": "CCOC(=O)O[C@]1(C(=O)OCCl)CC[C@H]2[C@@H]3CCC4=CC(=O)C=C[C@]4(C)[C@H]3[C@@H](O)C[C@@]21C", "Potency": "inactive"}, {"smiles": "O=C(NO)C1(NS(=O)(=O)c2ccc(Oc3ccc(F)cc3)cc2)CCOCC1", "Potency": "inactive"}, {"smiles": "CCCC1O[C@@H]2C[C@H]3[C@@H]4CCC5=CC(=O)C=C[C@]5(C)[C@H]4[C@@H](O)C[C@]3(C)[C@]2(C(=O)CO)O1", "note": "(stereo not given in full)", "Potency": "inactive"}, {"smiles": "COc1cccc(N)c1", "Potency": "inactive"}, {"smiles": "CCCCCCCCS(=O)C(C)Cc1ccc2c(c1)OCO2", "note": "(stereo not given)", "Potency": "inactive"}, {"smiles": "O=C1C=CC(=O)N1c1ccc(Cc2ccc(N3C(=O)C=CC3=O)cc2)cc1", "Potency": "11 µM (active)"}, {"smiles": "CCC1OCC(COc2ccc(Oc3ccccc3)cc2)O1", "note": "(stereo not given)", "Potency": "inactive"}, {"smiles": "CC[C@@]1(O)C(=O)OCc2c1cc1n(c2=O)Cc2cc3c(CN(C)C)c(O)ccc3nc2-1", "Potency": "21.3 µM (active)"}, {"smiles": "CNCc1cc(F)ccc1Oc1ccc(Cl)c(Cl)c1", "Potency": "49 µM (active)"}, {"smiles": "CSc1cnc(C)cn1", "Potency": "89.4 µM (active)"}, {"smiles": "COc1cc(-c2ccc(N=C=O)c(OC)c2)ccc1N=C=O", "Potency": "inactive"}, {"smiles": "CCOC(=O)c1nc(C(Cl)(Cl)Cl)n(-c2ccc(Cl)cc2Cl)n1", "Potency": "inactive"}, {"smiles": "Nc1nc2ccccc2n1Cc1ccc(F)cc1", "Potency": "inactive"}, {"smiles": "CC(C)(C)C(=O)OCOC(=O)[C@@H]1N2C(=O)[C@@H](NC(=O)[C@H](N)c3ccccc3)[C@H]2SC1(C)C", "Potency": "inactive"}, {"smiles": "NNC(=O)c1cccc(C(=O)NN)c1", "Potency": "inactive"}, {"smiles": "OCCCCCCCCCCCCBr", "Potency": "inactive"}, {"smiles": "CC(C)(C)CC(C)(C)c1ccc(O)c(Cc2ccc(Cl)cc2Cl)c1", "Potency": "23.9 µM (active)"}, {"smiles": "C[C@H](CCC(=O)O)[C@H]1CC[C@H]2[C@@H]3CC[C@@H]4C[C@H](O)CC[C@]4(C)[C@H]3CC[C@]12C", "Potency": "inactive"}, {"smiles": "c1ccc(CSCc2ccccc2)cc1", "Potency": "inactive"}, {"smiles": "COCCCC/C(=N\\OCCN)c1ccc(C(F)(F)F)cc1", "Potency": "inactive"}, {"smiles": "CCN(Cc1cccnc1)C(=O)c1cccc(Cl)c1[C@]1(C)C(=O)N(Cc2ccc(OC)cc2OC)c2ccc(Cl)cc21", "Potency": "inactive"}, {"smiles": "O=C(N/N=C/c1ccccc1O)c1ccncc1", "Potency": "inactive"}, {"smiles": "CCCCCCCCCCCC(=O)NCCCN(C)C", "Potency": "49 µM (active)"}, {"smiles": "Cc1onc(-c2ccccc2Cl)c1C(=O)N[C@@H]1C(=O)N2[C@@H]1SC(C)(C)[C@@H]2C(=O)O", "Potency": "inactive"}, {"smiles": "CCCC(C)c1ccccc1O", "note": "(stereo not given)", "Potency": "49 µM (active)"}, {"smiles": "CCCC(=O)OC[C@@H](OC(=O)CCC)[C@@H](OC(=O)CCC)[C@H](Cn1c2nc(=O)[nH]c(=O)c-2nc2cc(C)c(C)cc21)OC(=O)CCC", "Potency": "21.3 µM (active)"}, {"smiles": "CCCC/C=C/CCCCO", "Potency": "inactive"}, {"smiles": "Cc1cc(CCN2CCN(c3nsc4ccccc34)CC2)cc2c1NC(=O)CC2(C)C", "Potency": "49 µM (active)"}]}]}
